Bioassay records from PubChem.
Calpain2 inh: blocks pig calpain II enzyme activity | purified calpain II, fluorogenic peptide substrate, 30 min | inhibition, % at 16 µM | actives 0.37% (n = 220,000) | AID 1236;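 active = inhibition above about 50%, limit read from the data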
Furin inh: inhibitors of human furin; inhibition, % at 20 µM or 30 µM; actives 0.061% (n = 220,000); purified furin, fluorogenic substrate cleavage; P09958; AID 463115; in the data active = inhibition above about 25%
Target sequence (P09958 108-714 limits assumed): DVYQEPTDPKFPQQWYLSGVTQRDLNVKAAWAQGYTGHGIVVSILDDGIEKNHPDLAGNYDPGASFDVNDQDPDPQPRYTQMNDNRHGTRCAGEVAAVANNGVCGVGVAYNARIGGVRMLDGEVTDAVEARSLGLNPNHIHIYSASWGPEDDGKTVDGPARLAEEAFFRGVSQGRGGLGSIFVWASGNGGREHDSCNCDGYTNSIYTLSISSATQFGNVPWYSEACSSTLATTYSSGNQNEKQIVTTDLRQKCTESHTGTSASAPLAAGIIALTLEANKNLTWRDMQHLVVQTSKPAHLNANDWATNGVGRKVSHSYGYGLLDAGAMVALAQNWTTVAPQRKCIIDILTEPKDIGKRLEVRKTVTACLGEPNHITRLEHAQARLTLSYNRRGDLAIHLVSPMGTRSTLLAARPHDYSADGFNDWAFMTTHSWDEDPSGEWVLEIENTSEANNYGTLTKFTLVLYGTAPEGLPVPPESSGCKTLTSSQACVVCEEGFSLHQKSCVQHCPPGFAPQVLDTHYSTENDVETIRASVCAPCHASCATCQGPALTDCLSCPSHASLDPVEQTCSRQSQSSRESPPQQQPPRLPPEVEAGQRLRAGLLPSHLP
HMGR II inh: E. faecalis class II HMG-CoA reductase inhibition; inhibition, % at 10 µM; purified E. faecalis HMGR, NADPH absorbance 340 nm kinetic; AID 1066; actives 0.41% (n = 190,000);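 active = inhibition above a set limit, the median over all tested compounds plus 3 SD, cut at about 9.5% in these data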;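 also: enzyme runs in reverse so mevalonate oxidation gives rising NADPH absorbance; 0% = complete reaction with DMSO and 100% = background rate lacking mevalonate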
EP2 mod: modulators of human EP2 prostaglandin E2 receptor | P43116 | EP2-expressing cells, cAMP HTRF FRET, PGE2 co-stimulation | induction, % at 25 µM | actives 0.83% (n = 260,000);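 active = compounds whose cAMP rise, as percent of the full-agonist control response, exceeds 60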;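 also: rat C6 glioma line stably carrying human EP2 under a CMV promoter; the protocol text gives 20 µM as final concentration; 100% = response of wells given 1 µM PGE2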
PGE2 EP2 inh: inhibitors of human EP2 prostaglandin E2 receptor. C6 glioma cells expressing human EP2, cAMP TR-FRET; cells stimulated with saturating PGE2. P43116. inhibition, % at 25 µM. actives 0.52% (n = 260,000);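 active = percent inhibition above 40 after rounding to a whole number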;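 also: rat C6 glioma host cells with rolipram phosphodiesterase inhibitor present; the protocol text gives 20 µM as final concentration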
An asterisk follows results filed as active; x = no result given. Compounds with a hit are over-represented: about 1.9% of the library has one in this group of screens.

SMILES | Calpain2 inh | Furin inh | HMGR II inh | EP2 mod | PGE2 EP2 inh
O=C(NCC(=O)N(Cc1cccs1)C(C(=O)NC1CCCC1)c1ccncc1)c1ccco1 (stereo not drawn) | -63 | -22 | 33* | -4 | 14
COc1ccccc1-c1nnc(SCC(=O)NCc2c(C)c(Cl)cc(C(C)C)c2O)o1 | 51* | -31 | -3 | -3 | x
COc1cc(NC(=O)c2ccccc2)c(OC)cc1Cl | 1 | 27* | -2 | -9 | 12
Cc1cc2n(n1)C(c1c(F)cccc1Cl)Nc1ccccc1-2 (stereo not drawn) | x | x | x | 51 | 10
Cc1cc(C)c2[nH]c(=O)c(CN(CC3CCCO3)S(=O)(=O)c3ccccc3C(F)(F)F)cc2c1 (stereo not drawn) | x | x | x | -6 | 10
COc1cccc(C(O)CN2CCC(O)(c3ccc(C(F)(F)F)cc3)CC2)c1 (stereo not drawn) | x | x | x | -41 | 7
Oc1ccc(/C=N\Nc2cc(N3CCOCC3)nc(N3CCOCC3)n2)c(O)c1 | -8 | -9 | -7 | -8 | 4
CC(C)N1CCN(Cc2ccc(Sc3nncn3C)o2)CC1CCO (stereo not drawn) | -33 | -18 | x | 66* | 7
Cn1c(SCC(=O)Nc2ccc(NC(=O)c3cccs3)cc2)nnc1-c1ccncc1 | -76 | -16 | 11* | 20 | 7
CCOC(=O)N1CCN(c2cc(NCCO)c([N+](=O)[O-])c3nonc23)CC1 | -3 | -14 | 13* | 17 | 5
Cc1cc(C)c2nc(N3CCCCC3)c(C#N)cc2c1 | x | x | x | 63* | 7
COc1cc(-c2nc3ccc(C)cn3c2NC(C)(C)C)ccc1O | x | x | x | 6 | 8
CCOC(=O)c1cnc2ccc(Br)cc2c1NCCCCCO | x | x | x | -7 | 11
O=C(CCN1C(=O)c2ccccc2C1=O)Nc1ccc(-c2nc3ccccc3o2)cc1 | -9 | -17 | 1 | 7 | x
N#Cc1cn(-c2ccccc2)nc1C(=O)c1ccccc1 | 1 | -1 | -7 | 62* | 15
Cn1cc(CN2CCN(c3ncccn3)CC2)c(-c2cccc(Cl)c2)n1 | -29 | -17 | 9.6* | -4 | 5
Clc1ccc(-c2nnnn2-c2ccc(Cl)cc2)cc1 | 8 | -17 | x | -43 | 7
O=C(O/N=C1\CCS(=O)(=O)c2sccc21)c1ccc(F)cc1 | 60* | -28 | -1 | -4 | 9
O=C(Nc1ccncc1)c1ccc(C(=O)Nc2ccncc2)cc1 | 13 | -26 | 18* | -2 | 3
Cc1ccc(-n2nnnc2C(Cl)(Cl)c2nnnn2-c2ccc(C)cc2)cc1 | -6 | -20 | -2 | -5 | 91*
O=C(Nc1ccc(-c2noc(CCc3ccccc3)n2)cc1)c1cccnc1 | -12 | -15 | 3 | 11 | 76*
Cc1cc(C)cc(Oc2nc(-c3ccccc3)cc(C)c2S(C)(=O)=O)c1 | 50* | -9 | -4 | 40 | 6
CN1CCC/C1=C/C=C1\SC(=S)NC1=O | 60* | 11 | -6 | -7 | 6
Cc1ccc(S(=O)(=O)N(Cc2ccccc2)c2ccccc2C(=O)Nc2ccccc2C(=O)NCc2ccco2)cc1 | -52 | -21 | 4 | 47 | 3
COc1ccccc1N1C(=O)C=C(Sc2nc(C)cc(C)n2)C1=O | 10 | -21 | x | -61 | 42*
SMILES | Calpain2 inh | Furin inh | HMGR II inh | EP2 mod | PGE2 EP2 inh
O=C(OCCN1C(=O)c2ccccc2C1=O)c1ccccc1 | -21 | -30 | -1 | 12 | 17
Cc1ccc(C(=O)Nc2ccc(C(F)(F)F)n(C)c2=O)cc1 | -29 | -28 | -1 | 13 | 9
C=C(C)Cn1c(-c2ccncc2)n[nH]c1=S | -5 | -23 | 19* | 10 | 2
CC(C)c1ccc(S(=O)(=O)/N=C2/C=C(Sc3ncn[nH]3)C(=O)c3ccccc32)cc1 | 13 | -10 | 3 | -27 | 122*
CN(C)C[C@@H](O)c1ccc(Cl)c2ccccc12 | x | x | x | -26 | 47*
CCc1c(C)[nH]c2c(OC)cccc2c1=O | x | x | x | -19 | 13
N#CC1c2ccccc2C=CN1C(=O)c1ccccc1 (stereo not drawn) | 4 | -2 | x | -1 | 2
COc1ccc(N2CCN(C(c3cccs3)C(C)NS(C)(=O)=O)CC2)cc1 (stereo not drawn) | 51* | -26 | -1 | -8 | 7
COCCCN1CNc2c(c(=O)n(C)c(=O)n2C)C1 | x | x | x | -4 | 6
Cn1c2c(c(=O)n(C)c1=O)C(CC(=O)Nc1ccccc1)C(=O)N2 (stereo not drawn) | 92* | 22 | -1 | 5 | 2
O=C(Nc1ccncc1)c1ccc2c(c1)C(=O)N(C1CCCCC1)C2=O | -8 | -16 | 0 | -10 | 46*
COc1cc(NS(=O)(=O)c2ccc(Nc3nc(-c4cccc([N+](=O)[O-])c4)cs3)cc2)nc(OC)n1 | -22 | -30 | -4 | -67 | 45*
Cc1ccc2nc(/C(C#N)=C\c3ccc(N4CCOCC4)o3)[nH]c2c1 | -6 | -13 | 0 | -44 | 22
O=C(CNC(=O)c1ccccc1F)OC(C(=O)Nc1cc(C(F)(F)F)ccc1Cl)c1ccccc1 (stereo not drawn) | 61* | -2 | -3 | 13 | 10
Cc1nn(C)c(C)c1NC(=O)CCn1c(-c2ccc(F)cc2)cc2cccnc21 | x | x | x | -49 | 7
COc1ccc(NC(=O)CN2C(=O)/C(=C3\SC(=S)N(C4CCS(=O)(=O)C4)C3=O)c3ccccc32)cc1 (stereo not drawn) | 56* | -21 | x | 16 | 8
CCCCCCCCCC(=O)N1c2ccccc2NC(=O)C1CC(=O)Nc1ccc(C(=O)O)cc1 (stereo not drawn) | 53* | -19 | x | 9 | 5
CC(=O)c1cc2c(cc1NS(=O)(=O)c1ccc(S(=O)(=O)N(C)C3CCCCC3)cc1)OCO2 | x | x | x | -16 | 9
Cn1cnc2c(N3CCCCC3)nccc21 | -36 | -26 | -12 | 7 | 15
S=c1[nH]nc(C2CC2)n1Cc1ccccc1 | 24 | -9 | -12 | 22 | 3
c1cc2c(cnc3cscc32)s1 | -140 | 0 | -6 | -48 | 42*
COCCn1c(SCC(=O)c2cc(OC)ccc2OC)nnc1-c1ccco1 | x | x | x | 4 | 13
Cc1cc(C)c2cc(CN(Cc3ccco3)Cc3nnnn3C3CCCCC3)c(=O)[nH]c2c1 | x | x | x | 69* | 8
COc1ccc(CNC(=O)c2csc(Cc3ccccc3)n2)cc1 | 14 | -9 | 0 | -8 | 7
Clc1ccccc1C1CC(c2ccccc2)=Nc2ccccc2N1 (stereo not drawn) | 17 | -5 | x | 62* | 7
SMILES | Calpain2 inh | Furin inh | HMGR II inh | EP2 mod | PGE2 EP2 inh
CCOC(=O)C1=C(c2ccccc2)NC(SCC(=O)NC2CCCCC2)=C(C#N)C1c1ccco1 (stereo not drawn) | -36 | -15 | -4 | 27 | 71*
O=C(NC1CCCCC1)C(c1ccccc1F)N(Cc1ccco1)C(=O)Cc1cccs1 (stereo not drawn) | x | x | x | 63* | 12
CSc1n[nH]c(NCc2ccc(C)cc2)n1 | -11 | 27* | -5 | 22 | 7
Cc1ccccc1OCCn1c(=O)oc2ccccc21 | 12 | -16 | -1 | 38 | 13
O=c1c2ccccc2c(-c2ccccc2)nn1Cc1ccc(Cl)cc1 | 17 | -16 | -4 | 57 | 8
CC(C)C1C(C#N)=C(N)Oc2n[nH]c(-c3ccc4ccccc4c3)c21 (stereo not drawn) | 14 | -7 | -3 | -33 | 133*
COC(=O)CN1C(=O)C2(SC(NC(C)=O)=NN2C(C)=O)c2cc(C)cc(C)c21 (stereo not drawn) | x | x | x | 5 | 10
